Data on 12 compounds can be found in PubChem BioAssay.

A number with no mark means an inactive call. Cut-off read from the data, not from the text of the source, unless noted: active = inhibition above about 25%; inactive = the rest.

Assay [1] concerns the target Nuclear receptor coactivator 1 (Homo sapiens) (UniProt Q15788). Kind of assay: NCOA1 GAL4-fusion reporter inhibition – cell-based, luminescence, quadruplicate, confirmation (AID 588820;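 active = mean inhibition above 46.68%, the untreated control wells mean plus 3 SD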;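 note: 0% = DMSO wells and 100% = gossypol 36 µM treated wells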). The settings on record: HEK293 GAL4-SRC1 luciferase reporter, at 3.6 µM, stronger effect = higher value.
The nature of assay [2]: repression of VP16-driven luciferase reporter – cell-based, luminescence, high throughput, counter-screen for SRC1 inhibitor project (AID 588824). The settings on record: cell-based VP16 transactivation luciferase luminescence; at 3.6 µM; stronger effect = higher value.

Sequence of Nuclear receptor coactivator 1 (Homo sapiens) (Q15788 whole entry, looked up, the tested form may be a part): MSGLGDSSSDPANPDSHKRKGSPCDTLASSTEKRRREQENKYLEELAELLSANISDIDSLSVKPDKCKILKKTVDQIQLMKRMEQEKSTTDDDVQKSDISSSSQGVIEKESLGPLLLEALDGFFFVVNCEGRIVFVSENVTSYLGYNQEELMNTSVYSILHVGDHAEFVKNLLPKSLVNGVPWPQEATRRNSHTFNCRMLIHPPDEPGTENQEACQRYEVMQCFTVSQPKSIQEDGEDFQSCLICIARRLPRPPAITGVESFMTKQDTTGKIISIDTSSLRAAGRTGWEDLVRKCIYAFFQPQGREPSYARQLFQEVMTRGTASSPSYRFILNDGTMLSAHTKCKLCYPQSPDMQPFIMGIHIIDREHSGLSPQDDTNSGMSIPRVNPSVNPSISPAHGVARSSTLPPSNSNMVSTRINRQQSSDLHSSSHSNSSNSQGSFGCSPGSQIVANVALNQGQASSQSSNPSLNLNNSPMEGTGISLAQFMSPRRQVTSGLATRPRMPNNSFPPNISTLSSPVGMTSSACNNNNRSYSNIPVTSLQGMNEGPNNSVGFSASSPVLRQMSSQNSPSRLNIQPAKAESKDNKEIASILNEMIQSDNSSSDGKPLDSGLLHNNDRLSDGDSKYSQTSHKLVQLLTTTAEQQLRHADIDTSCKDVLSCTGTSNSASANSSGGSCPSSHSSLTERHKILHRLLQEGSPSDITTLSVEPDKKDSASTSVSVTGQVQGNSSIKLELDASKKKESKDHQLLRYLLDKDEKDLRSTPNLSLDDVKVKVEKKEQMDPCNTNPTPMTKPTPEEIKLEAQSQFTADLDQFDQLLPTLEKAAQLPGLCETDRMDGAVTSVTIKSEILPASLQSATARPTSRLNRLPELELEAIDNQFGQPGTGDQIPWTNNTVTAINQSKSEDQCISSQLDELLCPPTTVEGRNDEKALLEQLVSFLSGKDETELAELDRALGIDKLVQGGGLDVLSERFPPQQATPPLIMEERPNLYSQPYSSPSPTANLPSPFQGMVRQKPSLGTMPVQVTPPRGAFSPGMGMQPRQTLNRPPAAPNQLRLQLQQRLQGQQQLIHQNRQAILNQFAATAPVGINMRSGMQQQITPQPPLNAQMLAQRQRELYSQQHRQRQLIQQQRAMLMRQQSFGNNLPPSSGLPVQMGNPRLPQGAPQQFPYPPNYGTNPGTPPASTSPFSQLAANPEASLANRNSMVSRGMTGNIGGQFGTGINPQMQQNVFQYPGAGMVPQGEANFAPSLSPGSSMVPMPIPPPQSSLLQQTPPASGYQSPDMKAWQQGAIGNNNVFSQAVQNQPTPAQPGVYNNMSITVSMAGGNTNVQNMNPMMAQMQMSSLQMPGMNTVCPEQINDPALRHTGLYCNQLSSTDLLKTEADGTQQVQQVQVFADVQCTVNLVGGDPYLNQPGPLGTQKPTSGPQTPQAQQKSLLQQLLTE

As for `C(=N\Nc1nc2ccccc2[nH]1)/c1ccc2ncccc2c1`, the values for the inhibition in assay [1] and in assay [2] were -40.4% and -63.6%, respectively.
The like results for `COc1ccc(C(C(=O)NCC2CCCO2)N(Cc2cccs2)C(=O)c2snc(C(N)=O)c2N)cc1` (centres undefined) were, in that order, -52.6% and -8.57%.
For `Cc1c(C)n2c(SCC(=O)NCc3ccc4c(c3)OCO4)nnc2[nH]c1=O` the same measures were -1.32% and -7.94%.
The like results for `COc1ccc(-c2cc(=O)oc3c(C)c(O)c(CN(C)C)cc23)cc1` were, in that order, 17.5% and 18.4%.
Consider `O=C(Nc1ccccc1N1CCOCC1)c1ccc(N2CCOCC2)c([N+](=O)[O-])c1`, for which the inhibition in assay [1] is -19.5%; in assay [2], -16.2%.
For `CCOC(=O)N1CCC(N(CCN(C)C)C(=S)Nc2ccccc2OCC)CC1` the same measures were -21.5% and 4.03%.
For `COc1cc(C(=O)OCC(=O)NC(N)=O)cc(CN2C(=O)c3ccccc3C2=O)c1OC` the same measures were -10.9% and -8.55%.
The like results for `Cc1cc(OCCCN2CCCC2)ccc1Cl` were, in that order, -14.7% and -11.8%.
As for `COc1ccc(S(=O)(=O)Nc2ccc(F)c(Cl)c2)cc1OC`, the inhibition is -9.19% in assay [1] and -10.6% in assay [2].
For `CN(CC(=O)NNC(=O)Cc1ccccc1F)S(=O)(=O)c1ccc(Cl)cc1` the same measures were -12.3% and 4.4%.
The like results for `CN(C)C(=O)c1cccc(-c2cnc3cccnn23)c1` were, in that order, -7.49% and 7.53%.
For `COCCN1C2=C(C(=O)CC(C)(C)C2)C(c2ccc(OC)c(OC)c2)C2=C1CC(C)(C)CC2=O` the same measures were -10.8% and 12%.
